Source: PubChem (Broad Institute)
aSyn 5UTR act: Activators via SNCA 5'UTR binding, MLPCN. activity score, % (tested at 7.5 µM), hits read low. 7.1% of 300,000 active. alpha-synuclein 5'UTR reporter, activators screen; in the data active = activity score below about -60%
* marks the source's active call; other numbers are inactive results. These entries were drawn from the full list.

SMILES	aSyn 5UTR act
CCc1ccc(Nc2cnn(-c3nc4ccccc4s3)c(=O)c2Cl)cc1	-80.5*
CCOc1cccc(C(=O)NC(=S)Nc2cccnc2)c1	-142.1*
COc1cc(/C=N/NC(=O)Nc2cccc3nsnc23)cc(OC)c1OC	-89.0*
CCc1ccc(OCc2ccc(C(=O)O)o2)cc1	-144.7*
CCCN1C=CC(=C2C(=O)c3ccccc3C2=O)C=C1	131.6
O=[N+]([O-])c1ccccc1/C=N/NC1=NCCCCC1	-173.0*
C=CCNC(=S)Nc1ccc(N(C)C)cc1	-70.1*
CCCCOC(=O)N/N=C/C=C/c1ccccc1	-87.5*
O=c1c2ccccc2nnn1CSc1ccccc1	-74.7*
Cc1nonc1OCCCNc1ccc([N+](=O)[O-])cc1Cl	-84.0*
COc1cc(/C=N/O)ccc1OCc1ccc(Cl)cc1	-97.3*
COc1cccc(-c2noc(-c3ccoc3C)n2)c1	-212.5*
COc1ccc(/C=C2\SC(=O)N(CCNC(=O)Cc3coc4cc(OC)ccc34)C2=O)cc1	-70.5*
O=C(CSc1ccc(-c2ccccc2)nn1)Nc1ccc2c(c1)OCCO2	-148.2*
O=[N+]([O-])c1ccc(N/N=C2\CC3CC=CC23)cc1 (centres undefined)	-99.8*
COc1ccc(Cn2c(SCC#N)nc3ccc(N4CCOCC4)cc3c2=O)cc1	-88.5*
COc1ccc(Nc2ncnc3sccc23)cc1	-97.6*
Cn1c(=NC(=O)c2cccc([N+](=O)[O-])c2)sc2ccccc21	-139.5*
CC(=O)c1ccc(-c2nc3ccccc3n2C)o1	-142.5*
Cc1cccc(/C(N)=N/OC(=O)c2ccc(F)cc2)c1	-141.5*
COc1ccc(-c2cc(C(=O)N3CCOCC3)no2)cc1	72.6
COc1ccc2nc(-c3ccccc3)cc(OC)c2c1	-106.5*
COc1ccc(NC(=O)CCSc2ccc(F)cc2)cc1	-92.7*
C/C(=N/NC(=O)c1ccccc1)C1=C(O)CC(C)(C)CC1=O	-94.9*
CC1CCN(CC(CS(=O)(=O)c2ccc([N+](=O)[O-])cc2)N2CCC(C)CC2)CC1 (centres undefined)	-65.5*
SMILES	aSyn 5UTR act
COc1ccc(C(=O)N/N=C/C(=O)c2ccccc2)cc1	-133.1*
CCCCn1cnc2c([nH]c3cc(OC)ccc32)c1=O	-129.2*
C/C(=N\NC(=O)c1c[nH]c2ccccc12)c1ccc2c(c1)OCO2	-98.5*
CC/C(=N\NC(=O)c1ccoc1C)c1ccc(C)o1	-155.0*
CSc1ccc(C(=O)/C=C/c2ccc(N)cc2)cc1	-204.0*
O=Cc1c(-c2ccccc2)cc2oc3ccccc3cc1-2	-119.4*
CCOC(=O)c1ccc(COc2ccc(C(C)C)cc2)o1	-128.5*
COc1ccccc1NC(=O)N1CCC(c2nc3cc(C)c(C)cc3[nH]2)CC1	74.3
Cc1cc2nc(-c3ccc(NC(=O)C(C)C)cc3)oc2cc1C	-195.5*
CCS(=O)(=O)NCCc1csc(-c2ccccc2)n1	-63.2*
N/C(=N\OC(=O)COc1cc(Cl)c(Cl)cc1Cl)c1ccccn1	-150.5*
Oc1ccccc1/C=N/NC(=S)NC1CC2CCC1C2 (centres undefined)	-83.0*
Cc1cccc(/C=N/c2sc3c(c2C#N)CCN(Cc2ccccc2)C3)c1O	-74.0*
Cn1cccc1C(=O)OCc1cc(Cl)cc2c1OCOC2	-80.4*
COc1ccc(C(=O)O/N=C(\N)c2ccc(Br)cc2)cc1	-174.4*
Cc1occc1C(=O)NC1CCCCCCC1	-77.4*
O=C(Nc1cccn2ncnc12)c1ccccc1	-64.7*
Cc1cc(/C=N/NC(=O)c2cccs2)c(C)n1-c1cnccn1	-169.6*
Cc1cc(-c2nc(-c3ccc(C(C)(C)C)cc3)no2)no1	-170.5*
O=C(Nc1ccc2sccc2c1)c1ccc(Cl)s1	-198.1*
O=C(Nc1ccccc1)N(O)c1ccc(Cl)cc1	-121.7*
O=C(O)CCCN1C(=O)/C(=C\C(Cl)=C\c2ccccc2)SC1=S	-224.7*
CCCOc1cccc(-c2cc(C(=O)NNC(=S)NCC)c3ccccc3n2)c1	-114.2*
Oc1ccc(/C=N/N2CCCCC2)c(O)c1	-92.9*
CCCCc1c(C)nn(-c2nnc3c4ccccc4n(C)c3n2)c1C	-95.6*
SMILES	aSyn 5UTR act
CC(C)C(=O)N1CCN(c2ccc(NC(=O)c3ccc4c(c3)OCCO4)cc2Cl)CC1	-109.2*
CC(=O)NC(=S)Nc1sc2c(c1C(N)=O)CCC(C)C2 (centres undefined)	-83.3*
CCOC(=O)c1cnc(SCC(=O)c2ccccc2)nc1N	-141.2*
COCCN(C(C)=O)c1nnc(-c2ccccn2)s1	-65.5*
COC(=O)c1cn[nH]c1NC(=S)Nc1ccc(Cl)c(Cl)c1	-100.7*
Clc1cccc(-c2cc3nc4c(c(NCc5ccco5)n3n2)CCCC4)c1	-115.0*
Cc1ccc(F)cc1NC(=O)c1sc2ncn(CC(=O)N3CCN(c4ccccn4)CC3)c(=O)c2c1C	-88.7*
O=C(N/N=C/c1ccc([N+](=O)[O-])o1)c1cc(-c2ccncc2)nc2ccccc12	-66.7*
COc1cc(-c2noc(C)c2C#Cc2ccsc2)cc(OC)c1OC	68.8
Cc1ccccc1NC(=O)c1ccc(CSc2ncccn2)cc1	-82.5*
Cc1ccc(NC(=O)c2ccc3nc[nH]c3c2)cc1C	-169.7*
Cc1ccccc1NC(=O)c1cc2ccccc2o1	-171.5*
c1ccc2c(-c3cn4ccccc4n3)c[nH]c2c1	-280.6*
O=C(Nc1nnc(C23CC4CC(CC(C4)C2)C3)s1)c1ccco1	-89.0*
C/[N+]([O-])=C/c1c(OCc2ccccc2)ccc2ccccc12	-91.3*
COc1cc(/C=N/NC(=O)CN2CCOCC2)ccc1OCc1ccccc1	-96.6*
COc1ccccc1C(=O)Nc1nnc(SCC(=O)NCc2ccco2)s1	-67.4*
Cc1nc2c(-c3ccc(F)cc3)cnn2c(N)c1-c1ccc(F)cc1	-150.3*
CC1Cc2ccccc2N1C(=O)c1ccc(Br)o1 (centres undefined)	-128.6*
COc1ccc(NC(=O)Nc2ccc(OC)cc2)cc1	-99.4*
Cc1cc(O)c(C2=Nc3ccccc3SC(c3ccc(Cl)cc3)C2)c(=O)o1 (centres undefined)	-261.2*
CCc1ccc(S(=O)(=O)Nc2ccc(-c3nc4cccnc4s3)cc2)s1	-97.8*
O=C(CCc1ccccc1)n1nc(-c2ccccc2)nc1NCc1ccco1	-67.1*
O=C(N/N=C/c1ccc([N+](=O)[O-])o1)c1cc(-c2ccc(-c3ccccc3)cc2)nc2ccccc12	76.1
C=CCc1ccc(OCc2ccc(C(=O)OC)o2)c(OC)c1	-121.2*
SMILES	aSyn 5UTR act
CC1(CC(=O)N/N=C/c2ccc(OCc3ccc(Cl)cc3Cl)cc2)OCCCO1	-106.1*
CCC1(c2ccc(Cl)cc2)NC(=S)N(c2ccc(C)c(C)c2)N1 (centres undefined)	-66.9*
CS(=O)(=O)N1N=C(c2ccc(Br)cc2)CC1c1ccc2c(c1)OCO2 (centres undefined)	-321.9*
CCN(CC)S(=O)(=O)c1cccc(C(=O)Nc2ccc3c(c2)OCO3)c1	-125.0*
COc1ccc(-c2nnc(SCC(=O)Nc3cc(F)ccc3C)o2)cc1	-160.9*
CC(C)(C)c1nnc(NC(=O)c2cccs2)s1	-143.3*
CCOc1ccc(Nc2nc(N)c3ccccc3n2)cc1	102.3
Cc1ccc(CNC(=O)C2CC(c3cccc([N+](=O)[O-])c3)=NO2)o1 (centres undefined)	-87.8*
O=C(Nc1cccc(O)c1)c1cnn2cccnc12	-109.7*
COc1cccc(-c2nnc(NC(=O)C3CCCCC3)o2)c1	-96.2*
Cc1cc(C)n(CCN(C)C(=O)CCc2nnc(CCC3CCCCC3)o2)n1	-144.9*
COC(=O)Cc1ccc(NC(=S)Nc2ccccn2)cc1	-62.7*
CCOC(=O)c1snc(C(=O)NC2CCCCC2)c1N	-150.3*
Cc1ccc(-c2csc(NC(=O)CSc3nc4ccccc4o3)n2)cc1	-93.7*
C#CCn1cc(/C=N/Nc2nc3ccccc3[nH]2)c2ccccc21	-383.3*
O=C(Nc1ccc2c(c1)OCO2)c1ccc(Br)o1	-255.7*
CC(=O)Nc1ccc(Nc2nc(-c3c(C)nc4ccccn34)cs2)cc1	86.6
CC(=O)N(C1=C(N)C(=O)c2ccccc2C1=O)c1ccccc1	78.2
COCC1CCCCN1C(=O)c1ccc2oc(CCCc3ccccc3)nc2c1 (centres undefined)	-85.9*
